BH1578 lux ind: induces V. cholerae light production without autoinducers; V. cholerae BH1578 lux reporter, luminescence, 6 h; activation, % at 18.7 µM; hit rate 0.16% among 350,000; in the data active means activation mostly above about 9.7%, no sharp cut-off; inconclusive means no clear call, values can overlap the other calls; inactive means mostly below about 3.7%
Anthrax LF prot: blocks Bacillus anthracis lethal factor protease; multiplex microsphere protease cleavage assay, LF; inhibition, % at 10 µM; hit rate 0.12% among 360,000; further: plate controls were buffer without enzyme for full effect and enzyme alone for no effect
Target sequence (P15917 whole entry, looked up): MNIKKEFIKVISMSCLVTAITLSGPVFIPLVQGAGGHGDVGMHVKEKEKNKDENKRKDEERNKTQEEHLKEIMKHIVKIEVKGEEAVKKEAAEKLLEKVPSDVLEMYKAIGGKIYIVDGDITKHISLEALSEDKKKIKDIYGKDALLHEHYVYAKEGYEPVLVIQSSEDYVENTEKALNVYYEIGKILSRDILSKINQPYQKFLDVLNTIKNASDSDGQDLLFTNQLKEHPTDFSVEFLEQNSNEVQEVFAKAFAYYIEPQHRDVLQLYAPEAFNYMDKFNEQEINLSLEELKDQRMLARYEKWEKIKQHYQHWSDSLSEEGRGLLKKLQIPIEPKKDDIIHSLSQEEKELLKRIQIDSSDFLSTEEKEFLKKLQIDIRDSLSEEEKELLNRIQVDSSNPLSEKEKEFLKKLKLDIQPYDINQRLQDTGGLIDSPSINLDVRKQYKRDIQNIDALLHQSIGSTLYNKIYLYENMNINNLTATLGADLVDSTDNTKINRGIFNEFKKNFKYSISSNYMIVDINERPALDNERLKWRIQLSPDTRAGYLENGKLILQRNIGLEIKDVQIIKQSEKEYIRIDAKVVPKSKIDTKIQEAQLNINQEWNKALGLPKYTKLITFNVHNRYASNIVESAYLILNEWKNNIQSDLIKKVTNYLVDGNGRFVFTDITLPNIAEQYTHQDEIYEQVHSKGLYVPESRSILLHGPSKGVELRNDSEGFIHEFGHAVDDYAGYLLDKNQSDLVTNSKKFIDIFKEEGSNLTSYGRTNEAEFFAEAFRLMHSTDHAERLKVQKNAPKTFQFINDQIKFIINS
BoNT A protease: inhibitors of Botulinum neurotoxin A light chain protease | multiplex microsphere protease substrate cleavage, flow cytometry | inhibition, % at 10 µM | hit rate 0.17% among 360,000; further: plate controls were buffer without enzyme for full effect and enzyme alone for no effect
BoNT-F LC inh: inhibitors of Botulinum neurotoxin F light chain protease | Multiplex microsphere protease cleavage assay, flow cytometry | inhibition, % at 10 µM | AID 588497 | hit rate 0.22% among 360,000; in the data active means inhibition above about 35%, passing the limit was not always enough; inconclusive means no clear call, values can overlap the other calls; further: plate controls were buffer without enzyme for full effect and enzyme alone for no effect
Autofluor counter: flagged as autofluorescent in microsphere protease counterscreen | compound autofluorescence counterscreen, microsphere flow cytometry; hits give high values | fluorescence intensity (no concentration beside the values) | hit rate 3.1% among 360,000 | AID 624483; in the data active means fluorescence intensity above about 16000; inconclusive means no clear call, values can overlap the other calls
* = called active by the depositor. Rows were chosen to be rich in hits. Some 3.5% of all compounds tested hit in one or more screens of this group. Unless noted, no stated cut-off is given here; in the data, active means inhibition above about 30%; inconclusive means no clear call, values can overlap the other calls; inactive means below that.

N#CC(c1ccccc1)(c1ncc(C(F)(F)F)cc1Cl)N1CCOCC1 (configuration not stated) was read as BH1578 lux ind -12, Anthrax LF prot -1, BoNT A protease 0, BoNT-F LC inh 0 and Autofluor counter 10895.
Screening CCn1c2ccccc2c2cc(NC(=O)CSc3nnc(-c4ccccc4OC)n3N)ccc21 returned BH1578 lux ind 1, Anthrax LF prot 0, BoNT A protease inconclusive, BoNT-F LC inh -9 and Autofluor counter 17821*.
Screening CSc1ccccc1NC(=O)c1ccccc1N(Cc1ccccc1)S(C)(=O)=O returned BH1578 lux ind 0, Anthrax LF prot -11, BoNT A protease 9, BoNT-F LC inh 11 and Autofluor counter 19711*.
`Cc1ccc(NS(=O)(=O)c2ccc3c(c2)NC(=O)CCS3)c(C)c1` gave BH1578 lux ind 0, Anthrax LF prot 0, BoNT A protease 1, BoNT-F LC inh 4 and Autofluor counter 4855.
`OC(CSc1ccccc1Cl)CN1CCN(c2ccccc2F)CC1` (configuration not stated) gave BH1578 lux ind -4, Anthrax LF prot -4, BoNT A protease -1, BoNT-F LC inh -7 and Autofluor counter 10127.
For O=C(O)CC(NC(=O)C12CC3CC(CC(C3)C1)C2)c1ccc(F)cc1 (configuration not stated) the results were BH1578 lux ind 1, Anthrax LF prot -6, BoNT A protease -2, BoNT-F LC inh 4 and Autofluor counter 3596.
`O=C1CCCN1CN(C(=O)c1ccccc1)c1ccc(F)cc1` gave BH1578 lux ind 0.
For CCn1c(=O)cc(NC2=NCC(C)CN2c2cccc(Cl)c2)n(C)c1=O (configuration not stated) the results were BH1578 lux ind inactive, Anthrax LF prot -8, BoNT A protease inconclusive, BoNT-F LC inh 2 and Autofluor counter 19894*.
`Cc1nc(N2CCc3ccccc3C2)[nH]c(=O)c1Cc1ccccc1` gave BH1578 lux ind 1, Anthrax LF prot 3, BoNT A protease -1, BoNT-F LC inh 1 and Autofluor counter 4742.
Screening CCOc1ccc(OCC)c(-c2c(=O)n(OCc3ccccc3Br)c3ccccc3[n+]2[O-])c1 returned BH1578 lux ind -1, Anthrax LF prot 1, BoNT A protease 0, BoNT-F LC inh -3 and Autofluor counter 22784*.
CC(=O)Nc1cccc2c1C(=O)N(c1ccc(C)cc1)C2=O was read as BH1578 lux ind 17*, Anthrax LF prot 0, BoNT A protease -1, BoNT-F LC inh 3 and Autofluor counter 6793.
`CC(C)CCN(C(=O)Nc1ccccc1)C(C)c1cccs1` (configuration not stated) gave BH1578 lux ind -1, Anthrax LF prot -3, BoNT A protease -1, BoNT-F LC inh -5 and Autofluor counter 20892*.
Screening Cc1nc2ccccc2n1-c1ccccc1 returned BH1578 lux ind 0, Anthrax LF prot 2, BoNT A protease 0, BoNT-F LC inh -7 and Autofluor counter 4616.
For CCCCC(O)(CCN1CCOCC1)c1ccc(Cl)cc1 (configuration not stated) the results were BH1578 lux ind 0, Anthrax LF prot -8, BoNT A protease 3, BoNT-F LC inh 3 and Autofluor counter 21851*.
For COc1ccc(N2CCN(C(=O)CSc3nnc(C4CC4)n3C3CC3)CC2)cc1 the results were BH1578 lux ind 0, Anthrax LF prot -6, BoNT A protease 0, BoNT-F LC inh 0 and Autofluor counter 2867.
`Cc1ccc(CC(NC(=O)c2ccccc2)C(=O)NCC(=O)O)cc1` (configuration not stated) gave BH1578 lux ind inactive, Anthrax LF prot -1, BoNT A protease 2, BoNT-F LC inh 4 and Autofluor counter 22985*.
Screening Cc1c(OCC(=O)NCCN2CCOCC2)ccc2c1oc(=O)c1ccccc12 returned BH1578 lux ind 0.
Screening COc1ccc(CN2CCN(S(=O)(=O)c3ccccc3)CC2)c(OC)c1OC returned BH1578 lux ind -1, Anthrax LF prot 19, BoNT A protease inconclusive, BoNT-F LC inh inconclusive and Autofluor counter 3426.
Screening COc1cccc(N(C(=O)Cn2nnc(-c3ccc(C)cc3)n2)C(C(=O)NC(C)(C)C)c2c[nH]c3ccccc23)c1 (configuration not stated) returned BH1578 lux ind inactive, Anthrax LF prot -8, BoNT A protease -2, BoNT-F LC inh -9 and Autofluor counter 23333*.
COc1ccc2nc(C)cc(SCC(=O)N/N=C/c3ccc(O)c(O)c3)c2c1 was read as BH1578 lux ind -2, Anthrax LF prot -3, BoNT A protease 0, BoNT-F LC inh -7 and Autofluor counter 4307.
`Cc1ccc(NC(=O)Cn2nnc(C(=O)NCc3ccccc3)c2N)cc1C` gave BH1578 lux ind inactive, Anthrax LF prot 0, BoNT A protease -3, BoNT-F LC inh -4 and Autofluor counter 23778*.
Screening COC(=O)c1c2c(nc3ccccc13)CCC2 returned BH1578 lux ind inactive, Anthrax LF prot -3, BoNT A protease 2, BoNT-F LC inh -12 and Autofluor counter inconclusive.
Screening Cc1nn(-c2cc(C)c3ccccc3n2)c2c1CCC2 returned BH1578 lux ind inactive, Anthrax LF prot 0, BoNT A protease 6, BoNT-F LC inh 11 and Autofluor counter 20384*.
CC1(C)CC(NC(=O)C23CCC(C)(C2Br)C3(C)C)CC(C)(C)N1 (configuration not stated) was read as BH1578 lux ind -1, Anthrax LF prot 5, BoNT A protease 6, BoNT-F LC inh 35* and Autofluor counter 3593.
For O=C(O)c1cn(-c2ccccc2)nc1-c1ccc(Cl)cc1 the results were BH1578 lux ind -1, Anthrax LF prot -9, BoNT A protease -6, BoNT-F LC inh -9 and Autofluor counter 17250*.
Screening CCn1c(COc2cccc(C)c2)nnc1SCC(=O)N1CCCC1 returned BH1578 lux ind 0, Anthrax LF prot -15, BoNT A protease -1, BoNT-F LC inh -4 and Autofluor counter 9129.
`O=C(OCCN1C(=O)c2ccccc2C1=O)c1cc(S(=O)(=O)N2CCOCC2)ccc1Cl` gave BH1578 lux ind 3, Anthrax LF prot -2, BoNT A protease 0, BoNT-F LC inh -3 and Autofluor counter 2341.
For Cc1cc(C(=O)Nc2ccc3c(c2)OCCO3)c(C)o1 the results were BH1578 lux ind 0, Anthrax LF prot -3, BoNT A protease -1, BoNT-F LC inh -16 and Autofluor counter 3938.
CCOc1ccc(S(=O)(=O)NCCC(=O)NC2CCCCC2)cc1 was read as BH1578 lux ind inactive, Anthrax LF prot -5, BoNT A protease -5, BoNT-F LC inh -3 and Autofluor counter 6433.
`CCn1c(SCC(=O)N2CCCC2)nc2ccccc2c1=O` gave BH1578 lux ind 0, Anthrax LF prot -4, BoNT A protease 4, BoNT-F LC inh 4 and Autofluor counter 19212*.
For O=C(NC1CC1)C1CCN(c2ncccn2)CC1 the results were BH1578 lux ind 0, Anthrax LF prot 2, BoNT A protease 0, BoNT-F LC inh 6 and Autofluor counter 4550.

Source: PubChem (several laboratories)
